Of roughly 6,500 targets only a part is listed; those with a hit were picked by preference. About 2% of all pairs of compound and target were hits. Values without a mark were called inactive.

Chain of UniProt Q8WXI9 (Q8WXI9 whole entry, looked up): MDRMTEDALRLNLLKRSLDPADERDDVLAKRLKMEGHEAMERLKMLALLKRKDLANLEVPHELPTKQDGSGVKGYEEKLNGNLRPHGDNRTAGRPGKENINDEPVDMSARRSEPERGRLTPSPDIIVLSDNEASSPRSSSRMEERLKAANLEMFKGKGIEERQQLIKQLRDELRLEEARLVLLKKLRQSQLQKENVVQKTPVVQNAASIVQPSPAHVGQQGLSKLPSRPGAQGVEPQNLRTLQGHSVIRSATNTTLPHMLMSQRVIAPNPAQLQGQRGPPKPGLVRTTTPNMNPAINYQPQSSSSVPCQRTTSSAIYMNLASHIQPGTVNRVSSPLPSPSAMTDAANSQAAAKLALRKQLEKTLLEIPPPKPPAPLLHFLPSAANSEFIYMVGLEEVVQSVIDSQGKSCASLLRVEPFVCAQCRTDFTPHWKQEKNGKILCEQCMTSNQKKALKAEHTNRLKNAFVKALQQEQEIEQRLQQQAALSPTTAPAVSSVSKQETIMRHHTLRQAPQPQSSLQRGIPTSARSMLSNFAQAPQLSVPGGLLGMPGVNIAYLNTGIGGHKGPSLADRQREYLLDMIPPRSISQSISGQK
Chain of UniProt Q8IYS2 (Q8IYS2 whole entry): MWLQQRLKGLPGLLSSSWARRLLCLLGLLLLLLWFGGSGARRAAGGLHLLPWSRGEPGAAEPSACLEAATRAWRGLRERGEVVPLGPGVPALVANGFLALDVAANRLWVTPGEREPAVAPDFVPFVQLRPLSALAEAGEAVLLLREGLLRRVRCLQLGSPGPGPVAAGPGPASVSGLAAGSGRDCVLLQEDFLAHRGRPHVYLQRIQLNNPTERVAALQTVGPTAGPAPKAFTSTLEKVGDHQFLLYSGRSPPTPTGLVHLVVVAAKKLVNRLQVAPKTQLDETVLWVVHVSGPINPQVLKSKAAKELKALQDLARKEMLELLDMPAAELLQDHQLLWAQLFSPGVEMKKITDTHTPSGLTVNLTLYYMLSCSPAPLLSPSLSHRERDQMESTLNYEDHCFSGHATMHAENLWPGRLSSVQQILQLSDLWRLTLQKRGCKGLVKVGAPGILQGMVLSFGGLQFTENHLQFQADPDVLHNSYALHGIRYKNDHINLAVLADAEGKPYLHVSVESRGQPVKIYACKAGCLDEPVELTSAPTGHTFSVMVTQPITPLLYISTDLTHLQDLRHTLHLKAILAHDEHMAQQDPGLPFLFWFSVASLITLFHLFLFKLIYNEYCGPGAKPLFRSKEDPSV
Chain of UniProt Q96GX9 (Q96GX9 whole entry, looked up): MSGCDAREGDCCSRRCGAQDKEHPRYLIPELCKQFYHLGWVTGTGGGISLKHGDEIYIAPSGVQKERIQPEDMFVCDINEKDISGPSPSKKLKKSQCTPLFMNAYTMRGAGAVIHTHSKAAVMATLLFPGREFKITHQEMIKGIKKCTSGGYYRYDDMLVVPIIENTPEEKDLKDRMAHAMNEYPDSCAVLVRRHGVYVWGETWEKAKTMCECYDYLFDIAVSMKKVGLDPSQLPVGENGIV
Chain of UniProt Q7L576 (Q7L576 whole entry, looked up): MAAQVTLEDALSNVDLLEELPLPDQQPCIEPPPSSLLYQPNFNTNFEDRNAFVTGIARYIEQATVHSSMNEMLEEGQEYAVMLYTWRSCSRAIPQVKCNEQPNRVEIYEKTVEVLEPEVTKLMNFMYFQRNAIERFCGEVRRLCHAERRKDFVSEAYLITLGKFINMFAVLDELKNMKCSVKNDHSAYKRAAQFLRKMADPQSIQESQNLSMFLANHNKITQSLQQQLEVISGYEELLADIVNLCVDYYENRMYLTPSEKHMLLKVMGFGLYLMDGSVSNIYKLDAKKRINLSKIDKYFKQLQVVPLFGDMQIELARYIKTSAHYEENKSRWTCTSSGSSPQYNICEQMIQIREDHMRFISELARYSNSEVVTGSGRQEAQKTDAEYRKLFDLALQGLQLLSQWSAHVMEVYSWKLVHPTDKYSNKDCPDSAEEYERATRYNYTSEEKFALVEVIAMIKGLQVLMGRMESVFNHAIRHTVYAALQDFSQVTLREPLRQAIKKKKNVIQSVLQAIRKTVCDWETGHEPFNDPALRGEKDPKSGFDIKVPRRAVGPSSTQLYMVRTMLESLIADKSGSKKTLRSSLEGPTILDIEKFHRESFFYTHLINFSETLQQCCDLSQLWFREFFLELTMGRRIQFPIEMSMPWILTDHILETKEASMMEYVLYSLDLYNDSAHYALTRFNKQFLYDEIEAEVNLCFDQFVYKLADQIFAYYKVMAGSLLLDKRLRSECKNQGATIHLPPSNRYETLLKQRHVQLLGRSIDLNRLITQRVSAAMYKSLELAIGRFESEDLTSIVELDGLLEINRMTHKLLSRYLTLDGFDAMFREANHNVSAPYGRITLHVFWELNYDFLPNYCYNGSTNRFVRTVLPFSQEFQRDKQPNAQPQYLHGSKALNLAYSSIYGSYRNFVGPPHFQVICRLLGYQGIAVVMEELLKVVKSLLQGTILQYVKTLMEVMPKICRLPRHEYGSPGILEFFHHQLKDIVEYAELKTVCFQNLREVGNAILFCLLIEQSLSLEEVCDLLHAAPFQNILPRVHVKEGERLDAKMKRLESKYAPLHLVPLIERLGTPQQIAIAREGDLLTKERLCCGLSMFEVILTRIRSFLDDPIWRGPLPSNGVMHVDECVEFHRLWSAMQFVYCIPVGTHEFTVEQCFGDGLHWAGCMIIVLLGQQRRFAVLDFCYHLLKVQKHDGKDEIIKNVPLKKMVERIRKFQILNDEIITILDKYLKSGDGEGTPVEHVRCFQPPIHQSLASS
Chain of UniProt Q99729 (Q99729 whole entry): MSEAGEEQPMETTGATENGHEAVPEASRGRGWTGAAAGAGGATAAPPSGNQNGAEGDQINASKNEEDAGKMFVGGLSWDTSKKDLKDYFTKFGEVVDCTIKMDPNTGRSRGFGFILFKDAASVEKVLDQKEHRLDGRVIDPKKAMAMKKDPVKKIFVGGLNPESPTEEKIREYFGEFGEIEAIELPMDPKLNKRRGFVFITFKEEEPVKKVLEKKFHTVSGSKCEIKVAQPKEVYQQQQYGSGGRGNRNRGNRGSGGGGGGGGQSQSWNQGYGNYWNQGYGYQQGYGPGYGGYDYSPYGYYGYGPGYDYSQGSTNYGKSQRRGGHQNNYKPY
Chain of UniProt Q86VP6 (Q86VP6 whole entry, looked up): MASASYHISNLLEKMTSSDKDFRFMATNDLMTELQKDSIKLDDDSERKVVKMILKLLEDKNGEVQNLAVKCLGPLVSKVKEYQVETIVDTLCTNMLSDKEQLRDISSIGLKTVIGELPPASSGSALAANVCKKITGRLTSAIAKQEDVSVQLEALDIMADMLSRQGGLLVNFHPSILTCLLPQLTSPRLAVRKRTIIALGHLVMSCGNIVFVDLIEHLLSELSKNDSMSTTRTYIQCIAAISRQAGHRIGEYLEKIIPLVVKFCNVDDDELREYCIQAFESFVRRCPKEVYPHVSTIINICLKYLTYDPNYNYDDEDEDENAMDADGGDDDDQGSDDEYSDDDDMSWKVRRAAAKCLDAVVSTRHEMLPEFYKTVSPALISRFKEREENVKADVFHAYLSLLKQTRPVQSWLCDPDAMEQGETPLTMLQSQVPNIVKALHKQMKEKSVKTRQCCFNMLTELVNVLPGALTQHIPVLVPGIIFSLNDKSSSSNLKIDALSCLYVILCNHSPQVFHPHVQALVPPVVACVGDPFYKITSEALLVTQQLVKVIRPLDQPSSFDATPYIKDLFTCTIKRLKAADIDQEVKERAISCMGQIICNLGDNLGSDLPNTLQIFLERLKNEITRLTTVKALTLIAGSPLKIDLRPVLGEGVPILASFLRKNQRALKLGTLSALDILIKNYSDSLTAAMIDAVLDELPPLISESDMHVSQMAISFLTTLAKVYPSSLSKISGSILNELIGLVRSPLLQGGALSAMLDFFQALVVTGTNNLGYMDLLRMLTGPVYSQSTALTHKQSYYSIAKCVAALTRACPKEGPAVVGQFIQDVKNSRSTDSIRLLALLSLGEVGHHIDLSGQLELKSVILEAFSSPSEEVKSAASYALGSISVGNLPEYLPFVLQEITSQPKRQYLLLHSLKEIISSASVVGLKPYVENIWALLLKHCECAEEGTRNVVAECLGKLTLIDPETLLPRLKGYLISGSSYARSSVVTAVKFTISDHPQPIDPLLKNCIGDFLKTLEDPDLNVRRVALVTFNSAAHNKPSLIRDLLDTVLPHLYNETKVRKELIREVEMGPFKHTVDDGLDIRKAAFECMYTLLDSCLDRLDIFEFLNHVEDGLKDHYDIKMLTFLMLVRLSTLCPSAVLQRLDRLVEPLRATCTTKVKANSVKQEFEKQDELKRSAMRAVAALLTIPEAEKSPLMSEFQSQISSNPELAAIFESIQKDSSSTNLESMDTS
Chain of UniProt Q86U28 (Q86U28 whole entry, looked up): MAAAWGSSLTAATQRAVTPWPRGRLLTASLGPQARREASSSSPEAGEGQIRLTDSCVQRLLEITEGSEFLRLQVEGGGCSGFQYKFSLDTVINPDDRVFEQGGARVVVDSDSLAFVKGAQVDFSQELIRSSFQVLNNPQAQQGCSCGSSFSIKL
Chain of UniProt Q6IBW4 (Q6IBW4 whole entry, looked up): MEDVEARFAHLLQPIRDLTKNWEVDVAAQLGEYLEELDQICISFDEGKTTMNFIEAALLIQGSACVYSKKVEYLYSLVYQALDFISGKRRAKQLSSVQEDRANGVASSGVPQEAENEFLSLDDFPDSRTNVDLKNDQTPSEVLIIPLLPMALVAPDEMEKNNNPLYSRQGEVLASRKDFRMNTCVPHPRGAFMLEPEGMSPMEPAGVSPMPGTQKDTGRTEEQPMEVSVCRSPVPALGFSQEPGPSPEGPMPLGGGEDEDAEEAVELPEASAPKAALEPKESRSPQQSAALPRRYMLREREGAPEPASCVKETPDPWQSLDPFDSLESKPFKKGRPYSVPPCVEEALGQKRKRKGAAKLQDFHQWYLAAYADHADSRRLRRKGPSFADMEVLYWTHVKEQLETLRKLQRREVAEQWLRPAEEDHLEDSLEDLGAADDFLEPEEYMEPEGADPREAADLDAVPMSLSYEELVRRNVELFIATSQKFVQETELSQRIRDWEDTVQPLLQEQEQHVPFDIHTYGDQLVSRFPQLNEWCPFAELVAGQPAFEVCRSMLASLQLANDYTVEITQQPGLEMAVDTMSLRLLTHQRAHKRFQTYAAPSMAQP

Compound in the assay: COC(=O)C#Cc1ccccc1 [methyl 3-phenylpropiolate]
In words: log2 ratio of iodoacetamide-alkyne labeling of the cysteine site, DMSO over compound (competition); higher = stronger covalent engagement of the cysteine by the compound, active = 1 or more. To be noted: 500 µM; treatment time 1 h; system: HEK293T cell lysate. Put shortly: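 The log2 competition ratio per cysteine is defined as mean reporter intensity in control channels over mean reporter intensity in compound channels. Lysate from HEK293T cells (2 mg/mL) received electrophile (500 µM) or vehicle for 1 h at ambient temperature, followed by iodoacetamide alkyne for 1 h. Samples were clicked to sCIP-TMT reagents, pooled, trypsin-digested overnight at 37 °C, streptavidin-enriched, acid-eluted and run on Orbitrap Eclipse LC-MS/MS with FAIMS, with quantification in FragPipe. Three replicates with duplicate channels were used, and any cysteine quantified in only one replicate was excluded.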
For DHX38 C20 (UniProt Q92620), the “log2 ratio of iodoacetamide-alkyne labeling” value (“log2 ratio” below) is 1.36 (active).

For the target UniProt Q6ZS17_C1137, the “log2 ratio” value is 0.0366.

Consider UniProt Q92616_C36, for which the “log2 ratio” value is 0.339.

Turning to ANKRD40 C209 (UniProt Q6AI12), the “log2 ratio” value was 0.466.

In the case of TUBA1C C295 (UniProt Q9BQE3), the “log2 ratio” value is 0.453.

For CAND1 C275 (UniProt Q86VP6), the “log2 ratio” value is -0.226.

Regarding ZNF428 C93 (UniProt Q96B54), the “log2 ratio” value was 0.191.

As for ACO2 C448 (UniProt Q99798), the “log2 ratio” value is 1.71 (active).

In the case of UniProt Q6PJG6_C228, the “log2 ratio” value is 1.06 (active).

For the target TRUB1 C269 (UniProt Q8WWH5), the “log2 ratio” value was 0.163.

For the target UniProt Q8N1G2_C794, the “log2 ratio” value is 0.107.

Turning to DCUN1D4 C253 (UniProt Q92564), the “log2 ratio” value is 0.287.

Consider TBRG4 C335 (UniProt Q969Z0), for which the “log2 ratio” value was 0.436.

Consider ISCA2 C144 (UniProt Q86U28), for which the “log2 ratio” value was 1.59 (active).

On to KIAA2013 C185 (UniProt Q8IYS2), for which the “log2 ratio” value was 0.14.

Consider CYFIP1 C98 (UniProt Q7L576), for which the “log2 ratio” value is 1.78 (active).

For ARID2 C1549 (UniProt Q68CP9), the “log2 ratio” value was 0.434.

Turning to UniProt Q7RTV0_C46, the “log2 ratio” value is 0.211.

Regarding SNF8 C72 (UniProt Q96H20), the “log2 ratio” value was 0.2.

For SLFN11 C126 (UniProt Q7Z7L1), the “log2 ratio” value was 0.146.

Regarding HNRNPAB C98 (UniProt Q99729), the “log2 ratio” value is -0.0694.

Consider UniProt Q9BSH4_C112, for which the “log2 ratio” value was -0.152.

For NCAPH2 C342 (UniProt Q6IBW4), the “log2 ratio” value was 1.07 (active).

UniProt Q8NB37_C154: the “log2 ratio” value is 0.389.

Consider GINS3 C188 (UniProt Q9BRX5), for which the “log2 ratio” value is 0.255.

On to PARG C515 (UniProt Q86W56), for which the “log2 ratio” value was 1.16 (active).

Consider APIP C97 (UniProt Q96GX9), for which the “log2 ratio” value was 0.129.

With ANKRD40 C358 (UniProt Q6AI12), the “log2 ratio” value was 1.2 (active).

In the case of GATAD2B C423 (UniProt Q8WXI9), the “log2 ratio” value was 0.12.

On to DHX38 C27 (UniProt Q92620), for which the “log2 ratio” value was 1.36 (active).

On to SPAG5 C1035 (UniProt Q96R06), for which the “log2 ratio” value was 0.251.

Regarding MACROD1 C199 (UniProt Q9BQ69), the “log2 ratio” value was -0.0967.

In the case of ANKHD1 C777 (UniProt Q8IWZ3), the “log2 ratio” value is 0.251.

ZNF428 C114 (UniProt Q96B54): the “log2 ratio” value was 0.0848.

The values are drawn from the supplement of paper PMC11006884.
